Assay [1] in a line: compound effects on lung adenocarcinoma cell viability – A549, calcein-AM fluorescence, 48 h, basal, profiling panel (AID 1162). Further: test concentration not given here. The following applies: higher = more signal.
A short description of assay [2]: compound effects on differentiated 3T3-L1 adipocyte viability – cell-based, 3T3-L1 adipocytes, calcein-AM fluorescence, 48 h, basal, profiling panel (AID 1163). Further: test concentration not given here. The following applies: 3T3-L1 adipocytes viability, higher = more signal.
The nature of assay [3]: compound effects on hepatocellular carcinoma cell viability – HepG2, calcein-AM fluorescence, 48 h, basal, profiling panel (AID 1164). Further: test concentration not given here. The following applies: higher = more signal.
The nature of assay [4]: compound effects on multiple myeloma cell viability – MM1S, calcein-AM fluorescence, 48 h, basal, profiling panel (AID 1165). Further: test concentration not given here. As to conditions: higher = more signal.
Assay [5] in a line: calcein-AM signal in unstimulated myeloma cells – cell-based, calcein-AM fluorescence, 48 h, PK04 Diversity Set, profiling panel (AID 1166).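 Further: cells grown under basal conditions without added stimulus; test concentration not given here.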 As to conditions: RPMI8226 myeloma viability, higher = more signal.
The nature of assay [6]: JC-1 mitochondrial signal, unstimulated HepG2 cells – cell-based, JC-1 fluorescence, 24 h, 100 nL compound, profiling panel (AID 1167). Further: test concentration not given here. The following applies: HepG2 mitochondrial potential, higher = more signal.
Assay [7] in a line: JC-1 mitochondrial signal, unstimulated adipocytes – cell-based, JC-1 fluorescence, 3T3-L1 adipocytes, 24 h, 100 nL compound, profiling panel (AID 1168). Further: test concentration not given here. The following applies: JC-1 mitochondrial fluorescence, higher = more signal, called active from +8 up or from −8 down.
Assay [8] can be described thus: JC-1 mitochondrial signal, unstimulated myeloma cells – cell-based, JC-1 fluorescence, RPMI8226, 24 h, 100 nL compound, profiling panel (AID 1169). Further: test concentration not given here. The following applies: JC-1 mitochondrial potential fluorescence, higher = more signal.
A short description of assay [9]: JC-1 mitochondrial signal, unstimulated MM1S myeloma – cell-based, JC-1 fluorescence, 24 h, 100 nL compound, profiling panel (AID 1170). Further: test concentration not given here. As to conditions: MM1S mitochondrial potential, higher = more signal.
Assay [10] is described as follows: resazurin metabolic signal in A549 cells – cell-based, resazurin fluorescence, 24 h, PK04 Diversity Set, profiling panel (AID 1171). Further: test concentration not given here. The following applies: A549 viability, higher = more signal, called active from +8 up or from −8 down.
Assay [11] can be described thus: resazurin metabolic signal in HepG2 cells – cell-based, resazurin fluorescence, 24 h, PK04 Diversity Set, profiling panel (AID 1172). Further: test concentration not given here. The following applies: HepG2 viability, higher = more signal. (Resazurin is reduced to fluorescent resorufin, in cell work by metabolically active cells.)
Assay [12] can be described thus: budding yeast growth changes without added modifier – OD600, strain BY4716, 24 h, basal condition, primary screen (AID 1173). As to conditions: S. cerevisiae BY4716 growth, OD600, 24 h; higher = more signal, called active from +8 up or from −8 down.
Assay [13] in a line: viability profiling in MM1S myeloma cells – cell-based, resazurin fluorescence, basal, 24 h, PK04 Diversity Set, profiling panel (AID 1174). Further: test concentration not given here. As to conditions: higher = more signal, called active from +8 up or from −8 down.
For assay [14], the target named is Dihydroorotate dehydrogenase (quinone), mitochondrial (Plasmodium falciparum (isolate 3D7)) (UniProt Q08210). Kind of assay: inhibition of P. falciparum DHODH – biochemical, C-terminal His tag, absorbance 600 nm, primary screen (AID 1175).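 Further: recombinant parasite enzyme with a five histidine tag at its C terminus; test concentration not given here.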 As to conditions: PfDHODH enzyme, DCIP absorbance 600 nm; higher = more signal, called active from +8 up or from −8 down.
Sequence of Dihydroorotate dehydrogenase (quinone), mitochondrial (Plasmodium falciparum (isolate 3D7)) (Q08210 whole entry, looked up): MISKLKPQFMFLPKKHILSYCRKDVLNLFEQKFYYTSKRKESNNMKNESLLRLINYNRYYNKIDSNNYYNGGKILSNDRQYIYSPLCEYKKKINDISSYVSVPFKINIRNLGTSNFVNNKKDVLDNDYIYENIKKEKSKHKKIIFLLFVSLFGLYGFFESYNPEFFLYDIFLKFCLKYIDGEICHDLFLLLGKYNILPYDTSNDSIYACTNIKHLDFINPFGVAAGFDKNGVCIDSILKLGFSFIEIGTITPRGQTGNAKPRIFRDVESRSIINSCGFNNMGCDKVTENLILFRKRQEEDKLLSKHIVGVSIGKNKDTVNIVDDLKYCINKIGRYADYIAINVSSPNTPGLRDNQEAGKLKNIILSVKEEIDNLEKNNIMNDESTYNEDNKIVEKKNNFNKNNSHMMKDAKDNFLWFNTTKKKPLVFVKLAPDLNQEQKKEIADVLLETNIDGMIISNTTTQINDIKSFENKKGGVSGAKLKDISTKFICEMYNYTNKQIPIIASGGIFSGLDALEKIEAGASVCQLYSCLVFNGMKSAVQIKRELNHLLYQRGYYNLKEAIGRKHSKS
Assay [15] in a line: inhibition of PAO1 biofilm formation – strain PAO1, LB-PBS medium, absorbance 600 nm, primary screen (AID 1176). Further: test concentration not given here. The following applies: P. aeruginosa PAO1 growth/biofilm, A600, 12 h; higher = more signal.
Assay [16] can be described thus: growth modulation of vineyard yeast isolate – strain RM11-1a, OD600, basal, 24 h, primary screen (AID 1177).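 Further: cultures grown under basal conditions with no added stressor; test concentration not given here.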 The following applies: S. cerevisiae RM11-1a growth, OD600, 24 h; higher = more signal, called active from +8 up or from −8 down.
Assay [17] in a line: growth of efflux-deficient E. coli DRC39 – strain DRC39, OD650, 24 h, E. coli filamentation inducers, primary screen (AID 1178).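 Further: growth measured as culture turbidity by optical density at 650 nm; test concentration not given here.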 The following applies: E. coli DRC39 acrAB, higher = more signal, called active from +8 up or from −8 down.
Assay [18] in a line: growth of efflux-deficient E. coli DRC39 – strain DRC39, OD650, 48 h, E. coli filamentation inducers, primary screen (AID 1179).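 Further: screen aims at cell division blockers that make cells filament.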 The following applies: E. coli DRC39 delta-acrAB growth, higher = more signal, called active from +8 up or from −8 down.
A short description of assay [19]: viability profiling in RPMI8226 myeloma cells – cell-based, resazurin fluorescence, basal, 24 h, PK04 Diversity Set, profiling panel (AID 1180).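 Further: RPMI8826 multiple myeloma cell line at 5000 cells per well; test concentration not given here.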 As to conditions: higher = more signal.
The target in assay [20] is E3 ubiquitin-protein ligase XIAP (Homo sapiens) (UniProt P98170). In words: small molecules binding XIAP protein – biophysical, small-molecule microarray, fluorescence 635 nm, primary screen (AID 1181).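 Further: score merges 667 nm emission and signal to noise over triplicate slides.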 As to conditions: higher = more signal.
Sequence of E3 ubiquitin-protein ligase XIAP (Homo sapiens) (P98170 whole entry, looked up): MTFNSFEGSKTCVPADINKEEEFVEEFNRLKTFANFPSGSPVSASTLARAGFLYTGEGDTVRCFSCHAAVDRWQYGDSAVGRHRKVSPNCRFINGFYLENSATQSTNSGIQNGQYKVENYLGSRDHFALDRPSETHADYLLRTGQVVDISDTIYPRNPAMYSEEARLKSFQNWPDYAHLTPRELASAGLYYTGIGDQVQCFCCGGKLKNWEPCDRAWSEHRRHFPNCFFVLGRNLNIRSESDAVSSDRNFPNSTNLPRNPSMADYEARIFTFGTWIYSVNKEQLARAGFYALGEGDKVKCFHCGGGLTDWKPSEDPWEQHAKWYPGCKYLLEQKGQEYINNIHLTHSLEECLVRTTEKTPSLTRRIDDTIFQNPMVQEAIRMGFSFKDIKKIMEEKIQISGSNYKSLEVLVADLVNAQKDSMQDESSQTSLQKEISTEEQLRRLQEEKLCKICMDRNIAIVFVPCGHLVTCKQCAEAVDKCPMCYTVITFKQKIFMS

Drawing on PubChem BioAssay, this text covers z-score and composite z-score for six compounds.

Active and inactive are the calls of the source. Unless noted, how the calls were made is not given here.

Take `COCCOC(=O)N1C(=O)[C@@]2(c3cc(C#CC4(O)CCCCCC4)ccc31)[C@H](C(=O)N1CCN(c3ncccn3)CC1)[C@H]1C(=O)O[C@H](c3ccccc3)[C@H](c3ccccc3)N1[C@@H]2c1ccccc1OCCO`: the z-score in [1] was -0.118; in assay [2], 0.481; in assay [3] it was -0.594; in assay [4], -0.483; in assay [5] it was -1.98; in assay [6], -0.151. The z-score in assay [7] was 0.909 (inactive); in assay [8], -0.288; in assay [9], -0.589; in assay [10], -0.0171 (inactive); in assay [11], 0.212; in assay [12] it was 2.67 (inactive). The z-score is -0.194 (inactive) in [13]; 2.12 (inactive) in [15]; 3.05 (inactive) in assay [16]; -0.322 (inactive) in assay [17]; -0.473 (inactive) in [18]; 0.177 in assay [19]. The composite z-score in [14] is 0.97 (inactive); in [20] it was -0.068.

For the compound `C=CCNC(=O)[C@H]1[C@@H]2C(=O)O[C@@H](c3ccccc3)[C@@H](c3ccccc3)N2[C@@H](c2ccc(OCCO)cc2)[C@]12C(=O)Nc1ccc(C#CCNC(N)=O)cc12`, the z-score in [1] is 0.292; in [2], 1.63; in [3] it was -0.529; in assay [4] it was -1.41; in assay [5], -0.062; in assay [6], -1.11. Moreover, the z-score in assay [7] was -0.657 (inactive); in assay [8], -0.0816; in assay [9], 0.938; in [10], -0.805 (inactive); in assay [11] it was -0.598; in assay [12], 2.3 (inactive). Besides, the z-score in assay [13] is 0.0869 (inactive); in assay [15] it was 1.99 (inactive); in assay [16] it was 3.25 (inactive); in assay [17], -0.575 (inactive); in [18], -1.22 (inactive); in assay [19], 0.687. Moreover, the composite z-score was 0.428 (inactive) in [14] and -0.163 in assay [20].

Regarding `C[C@]1(C(=O)NCCN2CCOCC2)c2ccccc2C(=O)N(Cc2cc(F)cc(C(F)(F)F)c2)[C@H]1c1ccc(CO)cc1`, the z-score was 0.13 in [1]; -0.35 in assay [2]; 0.545 in assay [3]; -0.89 in assay [4]; 0.231 in assay [5]; 2.36 in [6]. Further, the z-score in assay [7] is 0.835 (inactive); in assay [8] it was 0.695; in assay [9], -0.714; in assay [10] it was 0.693 (inactive); in assay [11], -0.0395; in [12], 0.375 (inactive). In addition, the z-score in assay [13] is -0.464 (inactive); in assay [15], 0.664 (inactive); in assay [16], 0.0645 (inactive); in assay [17], 1 (inactive); in assay [18], 1.67 (inactive); in assay [19], 0.0794. The composite z-score is 0.376 (inactive) in [14] and -0.116 in assay [20].

In the case of `C=C(COC)C(=O)CC[C@@H](OC(=O)c1cccnc1)c1ccccc1OCCO`, the z-score in assay [1] is -0.0755; in assay [2], 0.46; in [3], -1.16; in assay [4], -3.38; in assay [5], -3.82; in assay [6] it was -0.758. Moreover, the z-score in assay [7] was 1.08 (inactive); in assay [8], -0.67; in assay [9], -2.43; in assay [10], 0.1 (inactive); in assay [11] it was -0.956; in assay [12], -0.585 (inactive). The z-score was -3.09 (inactive) in assay [13]; 0.519 (inactive) in assay [15]; -0.0421 (inactive) in assay [16]; 0.325 (inactive) in assay [17]; 0.206 (inactive) in assay [18]; -3.63 in [19]. Further, the composite z-score is -0.4 (inactive) in [14] and -0.0663 in assay [20].

Consider `CCCNC(=O)[C@@]1(C)c2ccccc2C(=O)N(Cc2ccccc2)[C@H]1c1ccc(CO)cc1`, for which the z-score was -0.0623 in [1]; 0.47 in [2]; 1.03 in assay [3]; -0.542 in assay [4]; 0.485 in assay [5]; 4.13 in [6]. Besides, the z-score was -0.0853 (inactive) in assay [7]; -0.415 in [8]; 1.14 in assay [9]; 1.47 (inactive) in assay [10]; -0.0367 in assay [11]; -0.312 (inactive) in assay [12]. Moreover, the z-score in assay [13] is 0.435 (inactive); in assay [15], -0.0065 (inactive); in assay [16] it was -0.637 (inactive); in [17], 0.503 (inactive); in assay [18], -0.105 (inactive); in [19], 1.67. Besides, the values for the composite z-score in [14] and in assay [20] were -0.0373 (inactive) and -0.0701, respectively.

`NCCCCCNC(=O)[C@@H]1C[C@@H]2C(=O)N3CCC[C@H]3C(=O)N2[C@@H]1c1ccc(O)cc1`: the z-score in [1] is 0.389; in assay [2], 0.485; in [3], 0.2; in [4] it was -0.42; in assay [5] it was 0.209; in assay [6], -0.0437. Besides, the z-score was -0.645 (inactive) in assay [7]; -0.175 in assay [8]; 0.73 in assay [9]; -0.234 (inactive) in assay [10]; -0.448 in assay [11]; 0.2 (inactive) in [12]. Further, the z-score in assay [13] is 0.422 (inactive); in assay [15], -0.102 (inactive); in assay [16], 0.801 (inactive); in assay [17] it was -0.281 (inactive); in assay [18] it was -0.107 (inactive); in assay [19], 0.272. Further, the composite z-score was 0.509 (inactive) in assay [14] and -0.0663 in assay [20].
